Source: ChEMBL document CHEMBL1961873, “Compounds: GSK PKIS; Assays: Nanosyn kinase panel” (2012)

Experiments:
[1] = biological target: Serine/threonine-protein kinase PAK 6 (Homo sapiens) (UniProt Q9NQU5); conditions: at 1 µM;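 note: values are mean percent inhibition of PAK6 kinase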
[2] = test system: Tyrosine-protein kinase ABL1 (Homo sapiens), P00519 [E255K]; conditions: at 0.1 µM
[3] = test system: Tyrosine-protein kinase ABL1 (Homo sapiens), P00519 [E255K]; conditions: at 1 µM
[4] = test system: Tyrosine-protein kinase ABL1 (Homo sapiens), P00519 [H396P]; conditions: at 0.1 µM
[5] = test system: Tyrosine-protein kinase ABL1 (Homo sapiens), P00519 [H396P]; conditions: at 1 µM
[6] = test system: Tyrosine-protein kinase ABL1 (Homo sapiens), P00519 [M351T]; conditions: at 0.1 µM
[7] = test system: Tyrosine-protein kinase ABL1 (Homo sapiens), P00519 [M351T]; conditions: at 1 µM
[8] = test system: Tyrosine-protein kinase ABL1 (Homo sapiens), P00519 [Q252H]; conditions: at 0.1 µM
[9] = test system: Tyrosine-protein kinase ABL1 (Homo sapiens), P00519 [Q252H]; conditions: at 1 µM
[10] = test system: Tyrosine-protein kinase ABL1 (Homo sapiens), P00519 [T315I]; conditions: at 0.1 µM

Sequence of Serine/threonine-protein kinase PAK 6 (Homo sapiens) (Q9NQU5 whole entry, looked up): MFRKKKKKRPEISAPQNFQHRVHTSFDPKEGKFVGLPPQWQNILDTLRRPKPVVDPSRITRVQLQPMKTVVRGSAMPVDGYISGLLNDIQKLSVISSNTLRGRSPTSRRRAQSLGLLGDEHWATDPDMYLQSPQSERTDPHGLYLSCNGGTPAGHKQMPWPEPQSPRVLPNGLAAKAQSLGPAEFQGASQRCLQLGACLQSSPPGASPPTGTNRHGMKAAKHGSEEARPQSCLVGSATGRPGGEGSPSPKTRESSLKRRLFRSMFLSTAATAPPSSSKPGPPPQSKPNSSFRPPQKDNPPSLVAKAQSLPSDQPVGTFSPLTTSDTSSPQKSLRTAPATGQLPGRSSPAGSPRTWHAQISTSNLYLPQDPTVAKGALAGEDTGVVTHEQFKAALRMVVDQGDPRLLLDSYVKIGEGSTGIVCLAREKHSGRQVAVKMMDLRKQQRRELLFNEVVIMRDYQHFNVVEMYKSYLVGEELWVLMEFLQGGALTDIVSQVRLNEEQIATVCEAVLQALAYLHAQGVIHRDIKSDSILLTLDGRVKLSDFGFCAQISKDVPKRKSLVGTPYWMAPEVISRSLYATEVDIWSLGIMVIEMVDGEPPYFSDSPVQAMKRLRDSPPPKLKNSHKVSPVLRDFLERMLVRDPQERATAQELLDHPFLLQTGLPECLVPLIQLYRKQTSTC

Row | SMILES | inhibition [1] [%] | inhibition [2] [%] | inhibition [3] [%] | inhibition [4] [%] | inhibition [5] [%] | inhibition [6] [%] | inhibition [7] [%] | inhibition [8] [%] | inhibition [9] [%] | inhibition [10] [%]
1 | Nc1nonc1-c1nc2cnccc2n1C1CCCCC1 | -4.16 | -1.63 | -0.67 | -1.2 | -0.69 | 1.15 | 3.69 | -2.14 | 1.64 | -1.05
2 | COc1cc(C=NNc2ncnc3c2cnn3Cc2ccccc2)ccc1O | -8.83 | 32.5 | 82.7 | 52.3 | 90 | 54.1 | 89.2 | 57.7 | 92.2 | 12.6
3 | NS(=O)(=O)c1ccc(N/C=C2\C(=O)Nc3ccc4ncsc4c32)cc1 | -3.07 | 3.53 | 21.2 | 7.89 | 31.5 | 5.55 | 30.6 | 9.38 | 38.7 | 6.29
4 | CCn1c(-c2nonc2N)nc2c(C#CC(C)(C)O)ncc(OCC3CCNCC3)c21 | 69.3 | -0.11 | 4.95 | 1.89 | 4.52 | -1.14 | 5.41 | 1.06 | 3.85 | 0.9
5 | COc1cccc(-n2ncc3c(N/N=C/c4ccncc4)ncnc32)c1 | -8.53 | 77 | 93.9 | 82.9 | 94.9 | 82.3 | 94 | 87.2 | 95.7 | 42.4
6 | COc1cccc(COc2cc(-n3cnc4ccccc43)sc2C(N)=O)c1 | -1.23 | -0.78 | -0.15 | -1.23 | 3.19 | -1.62 | 2.97 | -0.55 | 3.14 | -1.92
7 | CCn1c(-c2nonc2N)nc2c(C#CC(C)(C)O)nc(O[C@@H](CN)c3ccccc3)cc21 | 67.6 | -0.39 | -0.58 | -0.59 | -0.29 | 0.75 | 5.14 | -0.46 | 0.03 | 1.03
8 | CCn1c(-c2nonc2N)nc2c(C#CCN)ncc(OCCCN)c21 | 2.6 | -4.53 | -4.45 | -4.29 | -0.59 | -1.57 | 1.28 | -2.52 | 0.94 | -2.53
9 | NC(=O)c1sc(-n2cnc3cc(C(F)(F)F)ccc32)cc1OCc1ccccc1Br | 0.31 | 2.61 | 3.23 | 3.11 | 3.6 | 2.27 | 2.72 | 1.81 | 2.64 | 1.04
10 | CCn1c(-c2nonc2N)nc2c(C#CC(C)(C)O)ncc(OC[C@@H]3CCCN3)c21 | 58.4 | -0.36 | -0.79 | 1.51 | 6.5 | -0.07 | 1.33 | 1.26 | -0.4 | 0.19
11 | COc1cc2c(cc1Nc1nc(Nc3ccsc3C(N)=O)c3cc[nH]c3n1)N(C(=O)CN(C)C)CCC2 | 5.48 |  |  | -3.59 | -0.29 | 1.67 | 3.14 | 1.29 | 3.2 | 0.06
12 | Fc1ccc(-c2ncn(C3CCNCC3)c2-c2ccnc(Oc3ccccc3)n2)cc1 | -6.64 | -0.56 | 1.05 | 2.03 | 1.85 | -0.31 | -0.15 | 1.55 | 2.19 | -0.76
13 | Cc1cc(-c2ccco2)cc(C)c1/C=C/c1cncc(-c2nn[nH]n2)c1 | 3.04 | 0.2 | 2.01 | 1.54 | 4.02 | 3.02 | 4.16 | 1.99 | 4.16 | 0.41
14 | NS(=O)(=O)c1ccc(-c2ccc3c(NC(=O)C4CC4)n[nH]c3c2)cc1 | 9.03 | 2.79 | 7.46 | 4.05 | 17.1 | 3.23 | 16.9 | 6.44 | 8.2 | 5.41
